# Screening data: PubChem BioAssay, several laboratories
# In the library only some 4.1% were active in any assay of this set; here they are far more common.
# CHT allo act = human CHT allosteric activation; CHT-expressing cells, membrane potential dye, choline EC20; active compounds read high; LV-AA mutant CHT in HEK293 cells; B-score at 10 µM; 310,000 tested, 0.49% active; AID 488977;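 active = initial fluorescence not abnormally high and integrated response B-score, plate-corrected, over 3 SD above library mean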
# Target sequence (Q9GZV3 whole entry, looked up): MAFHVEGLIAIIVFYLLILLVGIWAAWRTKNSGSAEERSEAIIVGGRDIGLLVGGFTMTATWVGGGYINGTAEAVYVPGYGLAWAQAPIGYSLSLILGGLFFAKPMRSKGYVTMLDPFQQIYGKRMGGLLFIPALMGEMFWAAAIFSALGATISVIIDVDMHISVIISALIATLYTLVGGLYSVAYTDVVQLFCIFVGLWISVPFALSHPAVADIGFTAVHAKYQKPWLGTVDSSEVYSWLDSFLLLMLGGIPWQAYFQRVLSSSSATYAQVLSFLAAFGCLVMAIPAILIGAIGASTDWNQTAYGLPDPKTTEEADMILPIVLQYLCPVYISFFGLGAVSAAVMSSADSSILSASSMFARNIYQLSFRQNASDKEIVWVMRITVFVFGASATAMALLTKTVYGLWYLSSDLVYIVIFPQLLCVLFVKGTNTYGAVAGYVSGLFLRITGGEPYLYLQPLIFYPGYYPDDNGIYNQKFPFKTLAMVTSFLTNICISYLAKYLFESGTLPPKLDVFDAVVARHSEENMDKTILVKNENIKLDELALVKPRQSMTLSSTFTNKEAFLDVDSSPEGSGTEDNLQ
# SUMO Mot1 rescue = inhibitors of SUMOylation pathway: yeast Mot1-301 growth rescue | growth rescue, % at 18.8 µM | S. cerevisiae Mot1-301 growth rescue, ATP luminescence, 38.5C; percent above DMSO median, 100 means doubled | 320,000 tested, 1% active;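 active = every valid replicate shows activation above 250% relative to neutral control wells; inactive = the rest, any valid replicate at or below 250%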;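 also: OY570 slx delta 5 strain wells were the positive control but not used for scaling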
# MEKK2wt PB1 HTS = raises or lowers MEK5 binding to wildtype human MEKK2 PB1 domain; 290,000 tested, 1.1% active; bead flow cytometry, Alexa488-MEK5 binding to MEKK2 WT; actives lie on both sides; binding response (% of control), % at 10 µM; in the data active = binding response below about 67% or above about 130%
# MEKK2mut PB1 HTS = signal of MEK5 binding to mutant human MEKK2 PB1 domain. 290,000 tested, 0.35% active. bead flow cytometry, Alexa488-MEK5 binding to MEKK2 mutant. percent response, % at 10 µM; in the data active = percent response above about 24%, passing the limit was not always enough
# CHT inh = inhibits the human high affinity choline transporter. Q9GZV3. CHT-expressing cells, membrane potential dye, choline response; active compounds read low. B-score at 10 µM. 310,000 tested, 0.86% active. AID 488975;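 active = B-score over 3 SD under the library average, and starting fluorescence ratio not unusually high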;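 also: choline stimulus applied at its EC90 after an EC20 pre-addition; B-score computed on integrated fluorescence ratio after choline addition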
# MEKK3 PB1 HTS = MEKK3-MEK5 PB1 interaction, increase or decrease. 290,000 tested, 1.4% active. binding response (% of control), % at 10 µM. Q99759. bead-based flow cytometry, Alexa488-MEK5 binding to MEKK3; actives lie on both sides; 0 = blocked by unlabeled MEK5, 100 = vehicle;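 active = binding response more than 3 SD above or below the average of its plate-row segment, actives on both sides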;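 also: Alexa488 bead fluorescence after subtracting the streptavidin-only scavenger bead signal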
# MEKK2wt confirm = raises or lowers MEK5 binding to wildtype human MEKK2, retest; shares compounds with MEKK3 PB1 HTS; bead flow cytometry, Alexa488-MEK5 binding to MEKK2 WT; actives lie on both sides; binding response (% of control), % at 10 µM; 5,900 tested, 2.4% active; in the data active = binding response below about 16% or above about 210%; inactive = in between
# MEKK2mut confirm = signal of MEK5 binding to mutant human MEKK2, retest | percent response, % at 10 µM | 5,900 tested, 2% active | shares compounds with MEKK3 PB1 HTS | AID 1893 | bead flow cytometry, Alexa488-MEK5 binding to MEKK2 mutant; in the data active = percent response mostly above about 71%, no sharp cut-off; inactive = mostly below about 38%;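 also: higher means compound restores mutant binding toward wildtype level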
# MEKK3-MEK5 inh = confirmation of inhibitors of MEK5 binding to human MEKK3. binding response (% of control), % at 10 µM. bead flow cytometry, Alexa488-MEK5 binding to MEKK3; active compounds read low. shares compounds with MEKK3 PB1 HTS. 5,900 tested, 1.8% active;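 active = binding response below 72% of control, or above a set upper limit, though filed actives all read lower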;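 also: 100% = DMSO only wells and 0% = binding blocked by excess unlabeled MEK5; lower values mean stronger disruption of MEK5 binding to MEKK3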
# Starred values were filed as active, the others as inactive; i = inactive; . = no result shown; [ ] = another dose, or the depositor's remark.
SMILES,CHT allo act,SUMO Mot1 rescue,MEKK2wt PB1 HTS,MEKK2mut PB1 HTS,CHT inh,MEKK3 PB1 HTS,MEKK2wt confirm,MEKK2mut confirm,MEKK3-MEK5 inh
CC(=O)Nc1ccc(NC(=S)NC(=O)/C=C/c2ccco2)cc1,i,-4.4,16.0*[inhibitor],-12.0,i,40.0*[inhibitor],101.0,-2.0,100.0
CCOC(=O)CN1C(=O)S/C(=C/c2cc(C)n(C)c2C)C1=O,i,414.6,109.0,3.0,i,106.0,.,.,.
Cc1cc(C)cc(C(=O)NC(CC(N)=O)c2ccc(N3CCC(Br)CC3)c([N+](=O)[O-])c2)c1 (centres undefined),i,-22.5,102.0,-2.0,i,100.0,.,.,.
O=C(Cc1cccc2ccccc12)N/N=C/c1ccc(F)cc1,i,6.0,113.0,6.0,i,122.0*,95.0,2.0,96.0
CC1CN(c2nc3ccccc3nc2C(C#N)C(=O)NC2CCCCC2)CC(C)O1 (centres undefined),i,0.3,22.0*,-49.0,i,15.0*[inhibitor],106.0,10.0,103.0
CCOC(=O)C1=C(C)N=c2s/c(=C/c3ccco3)c(=O)n2C1c1cccc(OC)c1 (centres undefined),i,3.6,92.0,2.0,i,101.0,.,.,.
O=c1o[nH]c(-c2ccccc2)c1C1=NCCCCC1,i,-8.8,96.0,-3.0,i,73.0*[inhibitor],101.0,-2.0,102.0
Cc1cccc(-n2c(=O)c3c4c(sc3n3c(=S)[nH]nc23)CCC4)c1,.,.,111.0,0.0,.,131.0*,121.0,13.0,107.0
O=C(C[n+]1ccc(C(=O)NCCCO)cc1)c1cccc(Br)c1,i,-8.5,122.0,21.0,i,130.0*,105.0,0.0,100.0
CSc1nc(C)c(C(=O)Nc2ccccc2)c(-c2ccco2)c1C#N,i,-8.5,16.0*[inhibitor],-16.0,i,27.0*[inhibitor],98.0,-1.0,102.0
Cc1nn(CC(=O)NCCC2=CCCCC2)c(C)c1[N+](=O)[O-],i,5.4,.,.,i,.,.,.,.
Cc1c(NC(=S)Nc2cccc(Cl)c2)c(=O)n(-c2ccccc2)n1C,i,-2.5,107.0,0.0,i,114.0,.,.,.
CC(C)CNC(=O)[C@H](Cc1ccccc1)NC(=O)c1cccs1,i,211.3,91.0,-5.0,i,96.0,.,.,.
O=C(COC(=O)C1CC(O)CN1S(=O)(=O)c1ccc(Cl)cc1)c1ccccc1 (centres undefined),i,53.4,102.0,0.0,i,119.0,.,.,.
O=C(O)/C(=C/c1ccco1)NC(=O)c1ccccc1,i,-18.2,106.0,-1.0,i,128.0*,116.0,8.0,107.0
COc1ccc(NC(=O)c2ccc(NS(=O)(=O)c3cccc4cccnc34)cc2)cc1,i,2.7,104.0,0.0,i,101.0,.,.,.
Cc1cccc(CSc2nnc(CCCCCNC(=O)OC(C)(C)C)o2)c1,i,10.5,118.0,30.0,i,138.0*,109.0,6.0,105.0
COc1ccc(OC)c(S(=O)(=O)N2CCN(C(=O)c3cc(C4CC4)nn3-c3ccccc3)CC2)c1,.,-17.9,.,.,.,.,.,.,.
O=C(CSc1nnc(NC(=O)C2CC2)s1)Nc1ccccc1Cl,i,-9.5,98.0,-1.0,i,100.0,.,.,.
COC(=O)/C(=C\c1ccc2c(c1)c1ccccc1n2C)NC(=O)c1ccccc1,i,-2.0,2.0*[inhibitor],-9.0,i,2.0*[inhibitor],96.0,3.0,102.0
Cc1nc(N)sc1-c1csc(Nc2ncccn2)n1,.,.,50.0,-15.0,.,35.0*[inhibitor],46.0,-29.0,43.0*
COc1ccc(CC(=O)NNc2ncnc3c2cnn3-c2ccccc2)cc1,i,16.6,103.0,0.0,i,136.0*,89.0,-2.0,97.0
COc1cc(C(Nc2ccc(S(=O)(=O)NCC3CCCO3)cc2)C(=O)NC(C)(C)C)cc(OC)c1OC (centres undefined),i,83.8,121.0,30.0,i,129.0*,102.0,1.0,99.0
CC(C)(C)n1nnnc1C(c1cccnc1)N(Cc1ccccc1)Cc1cccs1 (centres undefined),i,143.5,2.0*[inhibitor],-21.0,i,2.0*[inhibitor],101.0,-4.0,102.0
CCOC(=O)N1CCN(C(=O)CCc2nc3sc4c(c3c(=O)[nH]2)CCCC4)CC1,i,-7.7,97.0,2.0,i,101.0,.,.,.
SMILES,CHT allo act,SUMO Mot1 rescue,MEKK2wt PB1 HTS,MEKK2mut PB1 HTS,CHT inh,MEKK3 PB1 HTS,MEKK2wt confirm,MEKK2mut confirm,MEKK3-MEK5 inh
Cc1cc(C)c(NC(=O)c2ccc(CNS(=O)(=O)c3cc(C(F)(F)F)ccc3Cl)cc2)c(C)c1,i,49.4,104.0,1.0,i,130.0*,96.0,0.0,99.0
COc1ccc(CN(C)C(=O)Cc2ccc(S(=O)(=O)N3CCOCC3)s2)cc1OC,.,2.5,.,.,.,.,.,.,.
COc1ccc(Cc2noc(CN(C)CCc3ccccc3)n2)cc1OC,i,-4.2,80.0,-12.0,i,76.0,.,.,.
Cc1cccc(C)c1OCC(O)CN1CCC(CN2C(=O)c3cccc4cccc(c34)C2=O)CC1 (centres undefined),i,-21.6,150.0*,20.0,-6.3*,97.0,134.0,48.0,104.0
CN(C)c1ccc(S(=O)(=O)N2CCCCC2)cc1NC(=O)CCNC(=O)c1ccco1,.,2.5,.,.,.,.,.,.,.
Cc1cccc(N=C2NC(=O)C(CO)(CO)S2)c1,i,-25.5,101.0,-5.0,i,100.0,.,.,.
Cc1cc(NCCN2CCOCC2)n2c(nc3ccccc32)c1C#N,i,-14.6,114.0,5.0,i,109.0,.,.,.
COc1ccc(N2CCN(C(=O)CSc3ccc(C)cc3)CC2)cc1,i,0.9,114.0,0.0,i,130.0*,107.0,6.0,104.0
CCCn1c2ccccc2c2cnn(CC(=O)N(CC)CC)c(=O)c21,i,3.8,98.0,-7.0,i,93.0,.,.,.
CNC(=O)c1nn(-c2ccc(C)cc2)ccc1=O,i,51.7,122.0,25.0*,i,118.0,97.0,-7.0,98.0
CCOc1ccccc1OCCCC(=O)N1CCN(S(=O)(=O)c2ccc(C)cc2C)CC1,.,0.0,.,.,.,.,.,.,.
CCn1c(/N=C/c2ccccc2NS(=O)(=O)c2ccc(C)cc2)nc2ccccc21,i,94.7,104.0,0.0,i,137.0*,100.0,1.0,104.0
CC1CCCN(C(=O)CSc2nnc(-c3cccnc3)n2C2CCCCC2)C1 (centres undefined),i,0.3,96.0,2.0,i,100.0,.,.,.
